Screen size: about 38,000 compounds; about 1,200 (3.2%) showed an effect of 50% or more. The median lay at about -58%. This excerpt belongs to a sample that is enriched for strong results.
Test system: Plasmodium falciparum
Assay: Calibr Malaria Delayed Death Assay SOP
Format: functional, organism-based
Design: scale not given: in the data most compounds retested in dose-response had high values
Details: concentration 4.99e-06 (unit not given; other assays of the set use mol/L)

SMILES	Percent Effect [%]
CC(=O)NC1CCN(c2c(C#N)cnc3c(C)cc(F)cc23)CC1	7.696
COc1ccc(Cl)cc1NC(=O)N1CCc2nc(NC(C)=O)sc2C1	-92.85
COC1CCN(C(=O)Nc2ccccc2)CC(=O)N(C)c2ccccc21 (stereo unspecified)	-65.05
CCNc1ncc2c(n1)CN(c1ccc(C)c(C)c1)C2=O	-153.3
CCS(=O)(=O)N1CC[C@@H]2[C@H](CC1)N(Cc1cccnc1)CCS2(=O)=O.O=C(O)C(F)(F)F.O=C(O)C(F)(F)F	-78.89
CN(CCCOc1ccccc1)S(=O)(=O)c1cnn(C)c1	-2.544
O=C1CC(c2cccnc2)c2c(sc3c2CCCC3)N1 (stereo unspecified)	28.11
O=C(C1CCCN1Cc1nc(-c2ccco2)no1)N1CCSCC1 (stereo unspecified)	-120.3
COc1ccc(CCC(=O)NCc2cc(C)on2)cc1	-56.8
CCN(C(C)=O)c1nc(CN2CCCCC2Cn2cncn2)cs1 (stereo unspecified)	7.085
COc1cc2nc(NCc3cc(C)on3)nc(N)c2cc1OC	61
CCn1cc(CN2CCCC(COc3ccc(F)cc3)C2)cn1 (stereo unspecified)	75.3
O=C(c1ccnn1-c1ccc2ccccn12)N1CCOCC1	-129.8
O=C(c1cscn1)N1CCc2ncc(Cn3cncn3)n2CC1	-88.92
CSc1ccc(-c2nc(CN3CCNCC3C)c(C)o2)cc1 (stereo unspecified)	34.18
O=C(Cc1ccccc1)N1CCC2(CC1)COCCN2CC1CC1.O=C(O)C(F)(F)F	-81.37
CC(C)(O)CSCCNC(=O)c1ccc(F)cc1Cl	-61.07
N#CCCN(C(=O)CN1CCCC1c1ccccc1Cl)c1ccccc1 (stereo unspecified)	38.72
CCN1CCC(Cn2ccc3c(OC)c(OC)ccc3c2=O)C1 (stereo unspecified)	20.65
Cc1nc(CN2CCCC23CCN(c2nc4ccccc4s2)CC3)co1	8.403
COCC(=O)N1Cc2ccnn2CC(COCCN(C)C)C1.O=C(O)C(F)(F)F.O=C(O)C(F)(F)F (stereo unspecified)	-13.35
Cc1noc(C)c1CN1CCCC(CN(C(=O)OC(C)(C)C)C(C)C)C1 (stereo unspecified)	52.41
COc1c(CNC2(c3ccc(Cl)cc3)CCC2)c(C)nn1C	58.68

SMILES	Percent Effect [%]
COc1cc(CNCC(O)c2ccc(C)cc2)cc2c1OCCO2.Cl (stereo unspecified)	46.91
CCN(CC)CC1CN(Cc2ccc(C)s2)Cc2nccn2C1.O=C(O)C(F)(F)F.O=C(O)C(F)(F)F (stereo unspecified)	66.72
COCCN(C)C(=O)NCCc1coc(-c2ccc(C)cc2)n1	-79.36
C=C(C)CN(CC)C(=O)c1cc(F)ccc1N1CCN(C)CC1	-6.643
CCn1c(C2CCN(C(=O)c3cc(CC(C)C)no3)CC2)nn(C)c1=O	-42.91
CCCN(CCC)c1ncc(S(=O)(=O)c2ccc(OC)cc2)c(N)n1	66.8
Cc1ccc(CN(CCN(C)C)C(=O)Cc2cn3ccccc3n2)o1	-71.99
COCCn1ccnc1CN1CCc2[nH]cnc2C1c1cccc(O)c1 (stereo unspecified)	-80.26
O=C1NCCCCC1NCc1csc(-c2ccsc2)n1 (stereo unspecified)	-129.5
Cc1cccc(CN2C(=O)C[C@H]3[C@@H]2CCN3Cc2ccccn2)n1.O=C(O)C(F)(F)F.O=C(O)C(F)(F)F.O=C(O)C(F)(F)F	-25.52
CN(C)CCN(Cc1ccc(Cl)cc1)C(=O)c1ccn(C)c(=O)c1	-75.96
CC(C)C(=O)N1CCC2(CN(CC3CCCC3)C2)C1.O=C(O)C(F)(F)F	-72.67
CC(=O)NCCNC(=O)C(c1ccccc1C)N(C)C (stereo unspecified)	-142.6
O=c1c2ccc(Cl)cc2ncn1CCCN1CCCCC1CO (stereo unspecified)	-12.14
CN1CC[C@H](N(Cc2ccccc2)CC2CC2)C[C@H](O)C1	80.63
CNC(=O)NC(C)c1c(F)cccc1Cl (stereo unspecified)	-107.4
CC(C)(C)OC(=O)N1CCCc2ccc(NCc3ncc[nH]3)cc21	26.46
O=C(O)C(F)(F)F.c1cnc(NC2COC3(CCN(Cc4ccoc4)CC3)C2)nc1 (stereo unspecified)	-27.43
CCC[C@H]1CN(c2nc(CO)cs2)C[C@@H]1NC(=O)C1CCC1	1.552
Cc1cc(CN2CCO[C@H]3[C@H](OCc4csc(C)n4)CC[C@@H]32)no1.O=C(O)C(F)(F)F.O=C(O)C(F)(F)F	-78.11
COc1ccc(CN2CCOCC3(CCN(C4CCOCC4)C3)C2)cc1.O=C(O)C(F)(F)F.O=C(O)C(F)(F)F (stereo unspecified)	59.83
CCCC1SCCN1C(=O)c1ccc(-n2ncc(C#N)c2N)cc1 (stereo unspecified)	-3.634
Cc1cccc(NC(=O)CN(C)C(=O)c2scnc2C)n1	-36.36

SMILES	Percent Effect [%]
Cc1nccn1CC1CCCN(C(=O)Cc2ccsc2)C1 (stereo unspecified)	-60.26
Cn1ncnc1CNc1ccccc1C(=O)NC(C)(C)C	-77.77
Cc1cc(-c2cnn(CCNC(=O)Cc3ccccn3)c2C2CC2)on1	-41.77
CC(C)NC(=O)c1noc2c1CN(Cc1cnn(C)c1)CC2	-77.7
COc1ccccc1S(=O)(=O)NCC(c1cccn1C)N(C)C (stereo unspecified)	10.47
CCC[C@@H]1CN(C(=O)c2cc3ccccc3cc2O)C[C@H]1N(C)C	51.44
Cn1c2c(c(=O)n1C)CN(C(=O)c1cnccn1)CCC2	-106.6
CN1CCn2c(-c3cnn(C)c3)cnc2C12CCN(CC1CC1)CC2.O=C(O)C(F)(F)F.O=C(O)C(F)(F)F.O=C(O)C(F)(F)F	-83.71
CC(=O)CSc1nnc2n1N=CN(c1cccc(Cl)c1)C2	-35.13
COc1cc(CCC(=O)NCC2CC2)ccc1OCC(F)(F)F	-33.72
O=C1CCC2(CCN(CC[C@H](O)c3ccccc3)CC2)CN1CCO	-15.36
CCn1ccnc1CN1CCCC(CO)(CCCc2ccccc2)C1 (stereo unspecified)	5.561
COc1ccc(CN2CC(O)CN(C(=O)OCC(C)C)CC2=O)cc1 (stereo unspecified)	-72.03
CCC(CNC1CCN(C(C)=O)CC1)Oc1cccc(C)c1 (stereo unspecified)	51.47
c1cnn(CC2CN(Cc3nc(-c4ccoc4)no3)CCO2)c1 (stereo unspecified)	-25.36
Cn1cc(CNCCOc2ccc(F)c(F)c2)c(-c2cccnc2)n1	53.44
CCCN1CCC(c2nc3ccc(-c4cccc(OC)c4)cn3n2)CC1.O=C(O)C(F)(F)F	-29.22
COc1cnc(N2CC(N3CCOCC3)C2)nc1-c1ccnn1C	75.52
CC(C)(C)n1cc(C2=CCN(CCc3ccccc3)CC2)cn1	67.25
Cc1cnn(CCNCC(O)c2ccc(F)c(F)c2)c1 (stereo unspecified)	43.94
CCc1ccc2nc(C)cc(C(=O)NC[C@@H]3CCNC[C@H]3O)c2c1	-50.87
COCCN1C[C@@H]2[C@@H](OC)CCN(Cc3cccs3)[C@@H]2C1.O=C(O)C(F)(F)F.O=C(O)C(F)(F)F	66.16
CC/C=C(\C)CN1CCC(CNC(=O)c2ccc(=O)[nH]c2)CC1	-93.37

SMILES	Percent Effect [%]
C=C(C)CSc1nnc(CCNC(=O)OC(C)(C)C)o1	-85.15
COc1ccc(-c2cc(C(=O)Nc3nc[nH]n3)[nH]n2)cc1	-113.2
I.c1ccc(OCCNC2=NCCCN2)cc1	17.05
c1coc(CN2CCO[C@@]3(CCC[C@@H]3COCc3nccs3)C2)c1	10.79
CCCc1nc(N2CCCC(C)C2)c2c(n1)c(C)nn2CC (stereo unspecified)	-54.34
CS(=O)(=O)NC[C@H]1Cn2c(-c3ccccc3)cnc2CO1	-22.21
CCN(CC)C1CCN(C(=O)NCc2c(C)noc2C)CC1	-63.79
O=C(c1cc(F)cc2[nH]cnc12)N1CCCCC1Cn1cccn1 (stereo unspecified)	-30.08
Fc1ccc(C2(CNC3=NCCN3)CCCC2)cc1.I	83.26
CN(Cc1ccco1)[C@@H]1CN(Cc2ccoc2)C[C@@H]2CCCO[C@@H]21	59.2
CC(c1ccc(C(F)(F)F)cc1)N1CCN(CCS(C)(=O)=O)CC1 (stereo unspecified)	-72.63
O=C(Cc1cccc2ccccc12)N1CCC(Nc2cccnn2)CC1	-77.23
Cc1ccc(C(=O)N2C[C@H]3CCC[C@@]3(COc3ccccn3)C2)nc1.O=C(O)C(F)(F)F.O=C(O)C(F)(F)F	6.864
COc1ccc(N2CCN(C(=O)c3nc(Cl)sc3C(C)C)CC2)cc1	-116.1
Cc1noc2nc(C3CC3)c(Cl)c(C(=O)O)c12	-135.9
CS(=O)(=O)N1CCC(CNC(=O)C2CCC2)CC1	-20.15
CCCNc1cc(C(=O)N2CCOCC2)nc(C)n1	-41.3
c1cncc(NCCNC2CCSCC2)c1	-16.36
O=C(C1CCCO1)N1CCC2(CC1)COCCN(Cc1cccnc1)C2.O=C(O)C(F)(F)F.O=C(O)C(F)(F)F (stereo unspecified)	-101.1
O=C(c1ccc(-n2cnnc2)cc1)N1CCC(Nc2cccnn2)CC1	-15.7
Cn1cc(CN2CCCC23CCN(C(=O)c2ccsc2)CC3)cn1.O=C(O)C(F)(F)F	-0.2713
CCc1c(C)sc2c1c(N)nc(=O)n2CCCN(C)C	-156.5
CCOc1ccc(NC(C)C(=O)Nc2cc(C)no2)cc1 (stereo unspecified)	-61.09

SMILES	Percent Effect [%]
CCc1cnc(N)nc1N[C@@H](C)c1ncccc1C	2.334
CC(C)n1ncc2c1NC(=O)CC21C(=O)Nc2cc(Cl)cc(Cl)c21 (stereo unspecified)	-81.88
CN(Cc1ccco1)[C@@H]1CN(Cc2ccncc2)C[C@@H]2CCCO[C@@H]21.O=C(O)C(F)(F)F.O=C(O)C(F)(F)F.O=C(O)C(F)(F)F	7.341
CCNC(=O)C1CCN(c2cc(-c3ccccc3)nc3ccnn23)C1 (stereo unspecified)	-30.81
COC(=O)CCC(=O)N1CCC2(CN(Cc3ccccc3)C2)C1	-61.64
Cc1ccc(OCC(C)NS(=O)(=O)Cc2ccon2)cc1 (stereo unspecified)	-50.51
CCOCCN1CCN([C@@H]2c3ccccc3C3(CCNCC3)[C@H]2O)CC1	-70.37
COc1ccccc1N1CCC(CNCc2cccc(OC)c2OC)C1 (stereo unspecified)	55.95
FC(F)(F)c1ccc2nc([C@H]3CCN(C4CCCCC4)C3)[nH]c2c1	83.6
Cc1nn(CCCNC(=O)C2CCN(S(C)(=O)=O)CC2)cc1Cl	-83.52
CC(C)C(=O)N1CCN(Cc2csc(-c3ncccn3)n2)CC1	-79.45
CN1C(=O)C[C@H]2[C@H]1CCN2Cc1cccc(C#N)c1.O=C(O)C(F)(F)F	-78.57
COCCN(Cc1sccc1C)C(=O)COc1ccccc1O	-70.17
COc1ccc(CN2CCNC(=O)CC2)cc1SC(F)(F)F	74.78
O=C(Nc1cn[nH]c1)N1CCCCCC1c1ccncc1 (stereo unspecified)	-103.8
Cc1nnc([C@@H]2CC[C@@H]3[C@@H](CCN3C3CCC3)O2)o1	-20.01
CC(C)N1CCOC(Cc2nn3c(Cc4ccccc4)nnc3s2)C1 (stereo unspecified)	-78.89
CS(=O)(=O)N1CCC2(CC1)CC(NCc1ccccn1)c1ccccc12 (stereo unspecified)	1.106
COc1ccccc1C(C)NC(=O)NCCC(=O)NC1CCCCC1 (stereo unspecified)	-102.7

From ChEMBL document CHEMBL3988442, “University of Dundee, Small-Polar-MMV Screening Library” (2021)
